Assay outcomes: PubChem BioAssay, National Center for Advancing Translational Sciences (NCATS)
Most compounds without a hit are left out; they make up all but 7.4% or so of the library.
ELG1 genotox: inducers of genotoxicity in HEK293T ELG1-luciferase cells. HEK293T ELG1-luciferase reporter, luminescence, 16 h. Potency, µM (titrated, usually from 46 µM), for the others: top-dose activity change, positive = activation, actives largely listed as activators. 330,000 tested, 1.3% active. AID 504466; also: % of control where 0% means no effect; nearly all actives have a fitted effect of over 60% in size
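Luminescence read-out: rising ELG1-luciferase signal, reflecting elevated ELG1 protein under genetic stress, flags genotoxic compounds. Cells were treated for 16 hr at 37 °C before ONE-Glo detection.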
Luc counter: blocks Kinase-Glo luciferase, a counter-screen artifact. Kinase-Glo luciferase, ATP luminescence, 8 min. Potency, µM (highest dose often 38.3 µM), inactives show top-dose activity change, negative = inhibition, most hits filed as inhibitors. 200,000 tested, 0.28% active; also: % is scaled to controls: 0 for no effect and ±100 for the full control effect; nearly all actives have a fitted effect of over 60% in size
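Inhibition of Kinase-Glo luciferase light generation was assessed at 10 uM ATP in pH 7.2 imidazole buffer, with luminescence measured after eight minutes at ambient temperature.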
SMN2 splice enh: increases expression of the SMN2 splice variant. Potency, µM (titrated, usually from 46.1 µM), for the others: at the highest dose activity change, positive = activation, hits mostly activators. 210,000 tested, 2.8% active. HEK293 SMN2-luciferase splicing reporter, luminescence, 30-36 h. AID 1458; also: % of control where 0% means no effect; nearly all actives have a fitted effect of over 55% in size
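HEK293 cells carry an SMN2 minigene-luciferase reporter in which exon 7 inclusion puts luciferase in frame. Cells were seeded at 2000 cells/well, attached for 10-12 hours, then exposed to compounds for 30-36 hours at 37C before ONE-Glo luminescence.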
NPC1 promoter act: activators of NPC1 promoter; 320,000 tested, 2.4% active; Potency, µM (series often up to 9.22 µM), without a hit: at the top dose activation, hits mostly activators; Huh7 NPC1 promoter luciferase reporter, 24 h; also: % of control where 0% means no effect; nearly all actives have a fitted effect of over 60% in size
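Stably transfected Huh7 (NPC1 promoter→luciferase), 1500 cells/well in Opti-MEM + 10% FBS, 2 h settle, then compound 24 h at 37 °C. Luminescence after 10 min with Amplite reagent.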
Rab9 prom act: activates the Rab9 promoter. Huh7 Rab9 promoter-luciferase reporter, luminescence, 24 h. Potency, µM (titrated, usually from 9.22 µM), for inactives: top-dose activation, negative = inhibition, most hits filed as activators. 320,000 tested, 2.8% active; also: % of control where 0% means no effect; nearly all actives have a fitted effect of over 60% in size
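Cells were plated at 1500 per well in reduced-serum medium with 10% FBS and left 2 h. Compound in DMSO was then added for 24 h at 37 °C. Reporter signal was read by luminescence after 10 min with luciferase detection reagent.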
FLuc counter: inhibits or activates purified firefly luciferase, miR-21 counter-screen; purified FLuc, Km substrates, luminescence inhibition; P08659; Potency, µM (highest dose often 57.5 µM), without a hit: at the highest dose activity change, negative = inhibition, actives largely listed as inhibitors; 360,000 tested, 6.9% active;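 also: plate controls were vehicle for no effect and reference inhibitor for full effect; nearly all actives have a fitted effect of over 55% in size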
Target sequence (P08659 whole entry, looked up): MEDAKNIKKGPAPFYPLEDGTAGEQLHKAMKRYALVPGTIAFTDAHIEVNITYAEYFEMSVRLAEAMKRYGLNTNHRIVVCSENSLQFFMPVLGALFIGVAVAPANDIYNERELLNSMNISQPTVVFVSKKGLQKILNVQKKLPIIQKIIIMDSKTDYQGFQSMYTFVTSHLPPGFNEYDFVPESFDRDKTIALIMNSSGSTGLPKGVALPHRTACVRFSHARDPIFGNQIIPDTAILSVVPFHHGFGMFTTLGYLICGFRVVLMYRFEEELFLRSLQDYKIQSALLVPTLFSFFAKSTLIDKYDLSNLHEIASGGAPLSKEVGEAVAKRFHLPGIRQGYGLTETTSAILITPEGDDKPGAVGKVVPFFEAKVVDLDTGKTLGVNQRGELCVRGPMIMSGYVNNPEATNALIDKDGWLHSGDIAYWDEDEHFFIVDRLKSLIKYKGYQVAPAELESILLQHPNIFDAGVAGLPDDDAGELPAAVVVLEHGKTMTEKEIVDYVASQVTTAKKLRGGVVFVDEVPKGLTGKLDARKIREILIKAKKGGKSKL
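Purified P. pyralis luciferase (10nM final) with 10uM D-luciferin and 10uM ATP (Km levels) in 50mM Tris acetate pH 7.5, 10mM Mg acetate, 0.01% Tween-20, 0.05% BSA; qHTS 6-point titration, ~60 µM downward; luminescence read.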
The depositor's hits bear a star; u = inconclusive; x = no result shown; [ ] = another dose, or the depositor's remark. Calls follow the shape of the dose curve; as a rule, active = well fitted curve in the direction sought with a large enough effect; inconclusive = small, poorly fitted or top-dose-only effect, or another doubt; inactive = no such curve, though single readings can be large; an effect the other way counts as inactive or inconclusive. Potency is read from the fitted curve at half-maximal effect.

SMILES | ELG1 genotox | Luc counter | SMN2 splice enh | NPC1 promoter act | Rab9 prom act | FLuc counter
Cc1nc2c(c(C)c1CCC(=O)NCc1ccccc1)c(=O)n(C)c(=O)n2C | x | x | u | x | x | 2%
O=C(NC(=S)Nc1cccc(CO)c1)c1ccc(-c2ccccc2)cc1 | 3% | -1% | u | 1µM* | 1.6µM* | u
CNC(=O)c1ccc(Nc2nnc(-c3ccc(C)c(S(=O)(=O)N4CCOCC4)c3)c3ccccc23)cc1 | x | x | -11% | x | x | u
COc1ccc(-n2nc(C(=O)N3CCN(c4cccc(C(F)(F)F)c4)CC3)c3c4ccccc4n(C)c3c2=O)cc1Cl | x | x | 15% | x | x | 7%
Cc1ccc2nc(-c3ccccn3)oc2c1 | u | 13µM* | 7.1µM* | 1.6µM* | 0.63µM* | 1.9µM*
Cn1c(C[C@@H](O)c2nc3ccccc3n2C)nc2ccccc21 | x | 1%[7.66 µM] | -3%[9.22 µM] | x | x | x
CN(C)Cc1cc(C(C)(C)C)ccc1-c1ccc(C(C)(C)C)cc1CN(C)C | x | -2%[7.66 µM] | -4%[9.22 µM] | x | x | x
Nc1[nH]c(N=NC(=O)c2ccc(Cl)cc2)c2ccccc12 | 2% | -3% | u | 18% | 20% | u
COc1ccc(C2C(=O)c3ccccc3C2=O)cc1OC | -4% | u | x | 28% | u | 8.5µM*
COc1ccc(C(=O)NCC(=O)OCC(=O)NC23CC4CC(CC(C4)C2)C3)cc1 | 4% | x | x | x | x | x
COc1ccc(NC(=O)c2cc3ccccc3cc2O)cc1 | u | x | x | 2.2µM* | 2.2µM* | 0.95µM*
Cc1nn(-c2ccccc2)c(N)c1-c1ccccc1 | 15% | -5% | 13µM* | u | 3.2µM* | 13µM*
N/C(=N\OC(=O)CC(c1ccccc1)c1ccccc1)c1cccnc1 | -3% | 0% | -10% | -1% | -13% | 1%
CS(=O)(=O)c1ccc2c(c1)sc1nc(=O)c(/C=C3/C=CC(=O)C(O)=C3)c(N)n12 | u | x | x | 20% | 1% | 4.8µM*
O=C(Nc1ccc(N2CCCC2)cc1)C(c1ccccc1)c1ccccc1 | 3% | 2% | -13% | -2% | -4% | 3%
O=C(Nc1ccc2c(c1)N(S(=O)(=O)c1cccs1)CCC2)c1c(F)cccc1F | 4% | x | x | -1% | -5% | 1%
Cc1csc(NC(=O)c2ccc(Br)s2)n1 | u | x | x | 21% | 2% | 4.8µM*
COc1ccc(NC(=O)c2ccccc2SC)c(OC)c1 | 2% | 1% | -1% | -6% | -6% | -13%
CC(=O)c1cccc(NC(=O)Nc2cccs2)c1 | -20% | -3% | 15% | 15% | 10% | 19µM*
Cn1c(=O)cc(SCC(=O)N2CCN(c3ccccc3F)CC2)c2ccc(Cl)cc21 | x | x | -1% | x | x | 4%
COc1ccc(-c2noc(C3CC(=O)N(c4ccc5c(c4)OCCO5)C3)n2)c(OC)c1 (configuration not stated) | x | x | x | x | x | -2%
O=C(c1ncc[nH]1)c1ccccc1Cl | 2% | x | x | -2% | 0% | -3%
Cc1cc(/C=C\c2nc(O)c([N+](=O)[O-])c(=O)[nH]2)c(C)n1-c1ccccc1 | 2% | 1% | 12% | -2% | 2% | 11µM*
CCCCOc1ccccc1Cn1c(=O)sc2ccccc21 | x | x | -20% | x | x | -16%
COc1ccc(/C=C2\N=C(SC)N(c3ccccc3OC)C2=O)cc1 | -14% | -1% | 1.3µM* | -6% | u | u
SMILES | ELG1 genotox | Luc counter | SMN2 splice enh | NPC1 promoter act | Rab9 prom act | FLuc counter
Cc1nc(-c2ccccc2)sc1C(=O)/C=C/c1ccc(Cl)cc1 | -7% | -1% | -24% | -3% | 0% | -16%
O=C(NC1CCCCCC1)c1ccc(OCC2CCCO2)cc1 (configuration not stated) | u | -10% | 13µM* | u | 2µM* | 12µM*
CCOc1ccc(NC(=O)C2CC(=O)N(c3ccc(C(C)C)cc3)C2)cc1 (configuration not stated) | x | x | 3% | x | x | -2%
Cc1ccnc(NC(=O)C2CC(=O)N(Cc3ccccc3)C2)c1 (configuration not stated) | 3.3µM* | x | x | -2% | -5% | 6µM*
CC(=O)N1CCCN(Cc2cn(-c3cccc(C)c3)nc2-c2cccc(F)c2)CC1 | -2% | x | x | -4% | 1% | 17µM*
COc1cc(Cl)ccc1OCc1cc(C(=O)N[C@H]2CCCCNC2=O)no1 | 14% | x | x | u | u | 3.4µM*
C(=Nc1ccc2c(c1)Cc1ccccc1-2)c1ccccn1 | x | 0%[7.66 µM] | 8%[9.22 µM] | x | x | x
O/N=C(/CCc1ccccc1)c1ccc2c(c1)OCCO2 | 21µM* | -2% | 16µM* | 4µM* | 2.8µM* | 13µM*
O=C(N/N=C/c1ccco1)c1cc(-c2ccc3ccccc3c2)n[nH]1 | 3% | -3% | -1% | -1% | 1% | 19µM*
COc1ccc(CN(C)C(=O)c2ccc3c(=O)n4c(nc3c2)CCC4)cc1 | u | x | x | 2.2µM* | 1.8µM* | 8.5µM*
CC(Oc1ccc(Cl)cc1Cl)c1nc(-c2ccccn2)no1 (configuration not stated) | u | 1% | 28% | u | u | 15µM*
CCC(C)c1ccc(NC(=O)C2CCCN(c3ncccn3)C2)cc1 (configuration not stated) | -1% | 0% | 8% | 4% | 1% | 15µM*
CCOC(=O)c1c(C)[nH]c(C(=O)OCc2ccccc2F)c1C | 1.6µM* | x | x | 1.6µM* | 1.6µM* | 2.7µM*
N#CCc1nc2n(n1)Cc1ccccc1-2 | 0% | -2% | -3% | 9% | -6% | -1%
Cc1nn(C)cc1/C=C1\SC(=S)NC1=O | 0% | -1% | 2% | -1% | -1% | u
O=c1oc(-c2ccco2)nc2ccccc12 | 1% | 7% | 9% | -11% | 3% | u
O=C(NCc1nc(-c2ccccc2)no1)c1ccc2c(c1)OCO2 | 0% | 6% | 5% | -2% | 2% | 1%[2.3 µM]
CCc1ccc(-c2nn[nH]n2)cc1 | 9% | -3% | 6% | 2% | 20% | 13µM*
CC(O)CNc1nc2sc3c(c2c(=O)n1Cc1ccco1)CCCCC3 (configuration not stated) | 11% | x | x | u | 30% | 17µM*
O=C(/C=C/c1cccc([N+](=O)[O-])c1)Nc1cccc(NC(=O)c2ccco2)c1 | -5% | 3% | -1% | 2% | 7% | 19µM*
COc1ccccc1-c1cc(C(=O)NC(C)c2ccccc2)no1 (configuration not stated) | -5% | x | x | 1% | 8% | -23%
CCc1nc(Nc2ccc3c(c2)OCCO3)c2oc3ccccc3c2n1 | -13% | 9% | -42% | -1% | -4% | 27µM*
COc1ccc(NC(=O)c2ccc3c(c2)OCO3)cc1[N+](=O)[O-] | u | 2% | u | 2.8µM* | 3.2µM* | u
Cc1c(-c2ccc(OCc3ccccc3)cc2)nc2ccccc2c1C(=O)O | -2% | x | x | 16% | 3% | 21µM*
